HCV inhibitor – HCV inhibition; Potency, µM (highest dose often 41.8 µM), actives largely listed as inhibitors; Huh7.5.1 HCVcc-Cre infection, luciferase reporter, 44 h; 340,000 tested, 3.4% active; active = well fitted inhibition curve with a large enough effect; inconclusive = small, poorly fitted or top-dose-only effect, or another doubt; inactive = no such curve, though single readings can be large or run the other way
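Whole-lifecycle infectious HCVcc-Cre system; cells 1,000/well, compound then virus (~0.5 moi) added 4 h after plating, 44 h culture. Luciferase read 15 sec following 15 min substrate incubation, room temp.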
Marburg entry inh – inhibitors of Marburg virus binding or cell entry. Marburg virus pseudotyped entry inhibition, cell reporter. Potency, µM (doses to about 37.8 µM), hits mostly inhibitors. 300,000 tested, 1.8% active; calls by dose curve; tested in HEK293 cells
HCMV inh – human cytomegalovirus inhibition; HFF cells, HCMV-luciferase reporter, 72 h; active compounds read low; activity change, negative = inhibition, % at 57.5 µM; 410,000 tested, 4.5% active; AID 1259415; in the data active = activity change below about -60%; inconclusive = no clear call, values can overlap the other calls; inactive = above about -39%
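Steps: HFFs plated, 16 h 37C; compounds added; HCMV-luciferase added to MOI 1 PFU/cell; 72 h 37C; OneGlo reagent, 5 min room temperature; luminescence read, normalized to controls.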
FMDV inh – antivirals against foot and mouth disease virus; 410,000 tested, 1.2% active; FMDV antiviral cell-based qHTS; Potency, µM (titrated, usually from 57.9 µM), actives largely listed as inhibitors; AID 1159524; calls by dose curve; tested in HEK293T cells; note: read-out not given here; nearly all actives have a fitted effect of over 45% in size
LASV entry inh – inhibitors of Lassa virus binding or cell entry; Potency, µM (series often up to 37.9 µM), hits mostly inhibitors; Lassa virus pseudotype entry inhibition, cell reporter; 300,000 tested, 1.2% active; calls by dose curve; tested in HEK293 cells; note: nearly all actives have a fitted effect of over 50% in size
Of the large screens only hits and unclear results are named; the others gave an inactive call; ! = not active in a repeat. An excerpt weighted towards active compounds, which were near 7.9% of everything screened.

COc1ccc2c(c1)C(=NNC(=O)c1ccccn1)c1cc(OC)ccc1-2	HCV inhibitor inconclusive, Marburg entry inh inconclusive, HCMV inh inconclusive
Cc1c(/C(O)=C2\C(=O)C(=O)N(CCN3CCOCC3)[C@H]2c2cccnc2)cnn1-c1ccccc1	none (no result: HCV inhibitor, HCMV inh, FMDV inh, LASV entry inh)
S=C(Nc1ccc(Cl)cc1)c1nc2ccccc2[nH]1	HCV inhibitor 11.2µM, Marburg entry inh inconclusive, LASV entry inh inconclusive
CN(C)c1cccc(NC2=CC(=[N+]3CCOCC3)CC(C)(C)C2)c1	none
Cc1cccc2cc(CN(Cc3ccco3)C(=O)c3cccs3)c(=O)[nH]c12	HCMV inh -98.7
O=C(COc1cccc2cccnc12)Nc1cccc(S(=O)(=O)N2CCCC2)c1	HCV inhibitor 10µM, FMDV inh inconclusive (no result: Marburg entry inh, LASV entry inh)
COc1ccc(-c2cc(C(F)(F)F)nc(SCC(=O)NCc3ccc(Cl)cc3)n2)cc1	none (no result: HCV inhibitor)
Cc1ccc(NC(=O)c2ccc(CNS(=O)(=O)c3cccc(C(F)(F)F)c3)cc2)cc1	none
CCc1ccc(CNC(=O)c2ccc3c(Cl)c4c(nc3c2)CCCC4)cc1	LASV entry inh inconclusive (no result: HCV inhibitor)
COc1ccc(CN(CCN(C)C)c2ccccn2)cc1	HCV inhibitor inconclusive, Marburg entry inh 16µM!
Oc1ccccc1Nc1nc(NCc2ccccc2)c2ccccc2n1	HCV inhibitor 11.2µM, Marburg entry inh inconclusive, HCMV inh inconclusive, FMDV inh inconclusive, LASV entry inh inconclusive
Cc1cc(-c2ccccc2)nc(SCC(=O)c2cccc([N+](=O)[O-])c2)n1	HCV inhibitor 12.6µM, FMDV inh inconclusive, LASV entry inh inconclusive
O=C(Cn1nc(-c2ccccc2)c2ccccc2c1=O)Nc1ccccn1	Marburg entry inh inconclusive, HCMV inh -61, LASV entry inh inconclusive
O=C(O)CN1C(=O)/C(=C\c2cc(Br)ccc2OCc2ccccc2Cl)SC1=S	LASV entry inh inconclusive
CCOc1ccc(N(CC(=O)NC(C(C)C)C(C)C)S(=O)(=O)c2ccc(OC)c(OC)c2)cc1	HCV inhibitor 10µM (no result: Marburg entry inh, LASV entry inh)
Cn1c(-c2ccccn2)[n+](C)c2ccccc21	none
O=C(O)c1ccccc1NC(c1ccccc1)c1ccc2cccnc2c1O (stereo not given)	HCV inhibitor inconclusive, Marburg entry inh inconclusive, FMDV inh inconclusive, LASV entry inh inconclusive
Cc1ccc(C)c(NC(=S)NC(NC(=O)/C=C/c2ccccc2)C(Cl)(Cl)Cl)c1 (stereo not given)	HCV inhibitor inconclusive, Marburg entry inh inconclusive, HCMV inh inconclusive, LASV entry inh 7.3µM
CSc1ccc(NC(=O)CSc2nc3[nH]c(=O)cc(O)c3s2)cc1	none (no result: Marburg entry inh, LASV entry inh)
CCN(CC)C1Oc2cc3c(cc2C(c2cc(OC)c(O)c(OC)c2)C1C)OCO3 (stereo not given)	LASV entry inh inconclusive
COc1cc2c(c(OC)c1OC)-c1ccc(SC)c(=O)cc1C(NC(=O)C(F)(F)F)CC2 (stereo not given)	Marburg entry inh inconclusive, HCMV inh -81.5, FMDV inh inconclusive, LASV entry inh inconclusive
COc1ccc(N(C)S(=O)(=O)c2cccc(C(=O)OCC(=O)N3CC(C)CC(C)C3)c2)cc1 (stereo not given)	HCV inhibitor inconclusive, Marburg entry inh inconclusive, FMDV inh 32µM, LASV entry inh inconclusive
CC(=O)Nc1cccc(C(=O)/C=C/c2ccc(C)cc2)c1	HCV inhibitor 13µM, Marburg entry inh inconclusive, FMDV inh inconclusive, LASV entry inh inconclusive
Cc1ccc(C(=O)NCCSc2c(C)[nH]c3ccccc23)cc1[N+](=O)[O-]	HCV inhibitor 11.2µM, FMDV inh 35.5µM, LASV entry inh inconclusive
CCN(CC)S(=O)(=O)c1ccc2c(c1)N(CC(=O)N1CCN(c3cccc(C(F)(F)F)c3)CC1)C(=O)CO2	FMDV inh inconclusive (no result: HCV inhibitor, Marburg entry inh)
CCN(C)C(=O)c1coc(N2CCN(Cc3cccc(F)c3)C2=O)n1	none (no result: HCV inhibitor, Marburg entry inh, FMDV inh, LASV entry inh)
CN1C(=O)c2ccccc2Sc2ccc(NC(=O)NCc3ccc(Cl)cc3)cc21	Marburg entry inh inconclusive, HCMV inh -89, FMDV inh inconclusive (no result: HCV inhibitor)
CCN1CCN(c2cc(C)c3cc(NC(=O)c4ccc(OC)c(OC)c4)ccc3n2)CC1	HCV inhibitor 11µM, Marburg entry inh inconclusive, HCMV inh inconclusive
COc1ccccc1C(=O)NCCC(=O)N1CC(=O)Nc2ccccc21	Marburg entry inh inconclusive

Screening results deposited in PubChem by National Center for Advancing Translational Sciences (NCATS).
